The record followed here is PubChem BioAssay (EPA / NIEHS).

For orientation: AC50 means the midpoint of the concentration-response curve, whichever way the signal moves.

Records with an inconclusive call do not appear. The source holds several records for some structures; these can differ, active in one and inactive in another. Calls of active or inactive are those of the source. The calls were made as follows, unless noted: active = hit-call score of the fitted dose curve at least 0.9, where 1 is the maximum; inactive = score below 0.9.

A short description of assay [1]: CCTE_Mundy_HCI_Cortical_Synap_Neur_Matur_NeuriteCount: CCTE's Synaptogenesis and Neurite Maturation Assay in rat cortical cells for Neurite Count, Mundy Lab (AID 2284222).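 As to outcome: exposure from day 7 to day 12 in vitro with readout at day 12.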 The essentials: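 Primary rat cortical cells were plated, treated with AraC at DIV 5, then exposed to chemicals from DIV 7 through DIV 12. After fixation and immunostaining for MAP2 and synaptophysin, imaging quantified neurites, with DMSO as the negative control.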

The nature of assay [2]: CCTE_Mundy_HCI_Cortical_Synap_Neur_Matur_CellBodySpotCount: CCTE's Synaptogenesis and Neurite Maturation Assay in rat cortical cells for Cell Body Spot Count, Mundy Lab (AID 2284223). The essentials: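 Chemicals were applied to AraC-treated rat primary cortical cells at DIV 7 and measured at DIV 12. Fixed cells were labelled for MAP2, synaptophysin and nuclei, and high-content imaging gave cell body synaptophysin spot counts per neuron relative to DMSO.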

A short description of assay [3]: BSK_BT_PBMCCytotoxicity: PBMC Cytotoxicity Assessment in the BioMAP Diversity Plus: BT Assay (AID 2284225).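 Also: PBMC viability measured by Alamar Blue dye reduction fluorescence.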 The following applies: primary human B cells with PBMC. A digest of the protocol:
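Primary human co-culture of B cells and PBMC, pre-dosed 1 h then activated with SEB and TSST-1. Cytotoxicity is taken from Alamar Blue dye reduction, added for 6 h at the end of a 90 h incubation.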

Read-out in assay [4]: Secreted IgG (sIgG), gene 3500
The assay is described as follows: BSK_BT_sIgG: BioMAP Diversity Plus: BT Assay for Secreted IgG (sIgG) Biomarker Activity (AID 2284226). The following applies: primary human B cells with PBMC. The essentials:
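Human B cell/PBMC co-culture; compound exposure 24 h; sIgG by ELISA; gain-of-signal fit vs DMSO baseline.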

Assay [5] in a line: BSK_BT_Bcell_Proliferation: Viability Assessment in the BioMAP Diversity Plus: BT Assay for B cell Proliferation (AID 2284227). The following applies: primary human B cells with PBMC. A digest of the protocol:
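Read-out is absorbance at 560 nm from sulforhodamine B staining of total protein, reflecting relative cell numbers in a human B cell and PBMC co-culture after 72 h of chemical exposure. Values were referenced to DMSO.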

Read-out in assay [6]: Interleukin 6 (IL6), IL6 (gene 3569)
Put plainly: BSK_BT_xIL6: BioMAP Diversity Plus: BT Assay for Interleukin 6 (IL6) Biomarker Activity (AID 2284228). The following applies: primary human B cells with PBMC. A digest of the protocol:
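IL-6 secretion measured (Luminex xMAP) in human primary B cell + PBMC co-culture at 24 h of chemical exposure; DMSO served as negative control and activity baseline, with curves fitted for increase.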

Read-out in assay [7]: Interleukin 17A (IL17A), IL17A (gene 3605)
Put plainly: BSK_BT_xIL17A: BioMAP Diversity Plus: BT Assay for Interleukin 17A (IL17A) Biomarker Activity (AID 2284229). The following applies: primary human B cells with PBMC. The essentials:
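Human primary B cells plus PBMC, treated 24 h with chemicals; supernatant IL-17A quantified on Luminex xMAP beads. Gain of signal over DMSO control scored as activity.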

Read-out in assay [8]: Tumor necrosis factor (Homo sapiens) (UniProt P01375)
The assay is described as follows: BSK_BT_xTNFa: BioMAP Diversity Plus: BT Assay for Tumor necrosis factor alpha (TNF-alpha) Biomarker Activity (AID 2284230). The following applies: primary human B cells with PBMC. A digest of the protocol: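 Human primary co-culture of B cells and peripheral blood mononuclear cells; TNF-alpha in supernatant, 24 h post-dose, Luminex multiplex; DMSO = baseline.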

Read-out in assay [9]: Vascular cell adhesion molecule 1 (VCAM1), VCAM1 (gene 7412)
Put plainly: BSK_MyoF_VCAM1: BioMAP Diversity Plus: MyoF Assay for Vascular cell adhesion molecule 1 (VCAM1) Biomarker Activity (AID 2284231). The following applies: primary human lung fibroblasts. A digest of the protocol: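 VCAM-1 levels, lung fibroblasts, ELISA, 24 h exposure, increase scored relative to DMSO.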

A short description of assay [10]: CCTE_Mundy_HCI_Cortical_NOG_NeuronCount: CCTE's Neurite Outgrowth Assay in rat cortical cells for Neuron Count, Mundy Lab (AID 2284236; active = hit-call score of the fitted dose curve at least 0.9, where 1 is the maximum;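 also: neurons counted by imaging betaIII-tubulin and Hoechst stained cortical cells; cells exposed to compound for about 48 hours before fixation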). The essentials: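 Read-out: neuron number by high-content imaging of betaIII-tubulin (Alexa Fluor-488) and Hoechst-labelled rat primary cortical cells.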
Assay [11] can be described thus: CCTE_Mundy_HCI_Cortical_NOG_BPCount: CCTE's Neurite Outgrowth Assay in rat cortical cells for Branch Point Count, Mundy Lab (AID 2284237).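 As to AC50: branch points counted about two days after chemical exposure.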 A digest of the protocol: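 Measured 50.33 h after dosing, this morphology endpoint uses rat primary cortical cultures labelled for betaIII-tubulin. Branch points are quantified by high-content imaging, with DMSO as negative control and baseline.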

Read-out in assay [12]: Collagen I, COL1A1 (gene 1277)
The assay is described as follows: BSK_MyoF_CollagenI: BioMAP Diversity Plus: MyoF Assay for Collagen I Biomarker Activity (AID 2284238). The following applies: primary human lung fibroblasts. The essentials:
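Measured by ELISA: Collagen I from human lung fibroblasts 24 h after compound addition, analysed for signal gain with DMSO as baseline; overt toxicity read from SRB staining of parallel cultures at the same time.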

Read-out in assay [13]: Collagen III, COL3A1 (gene 1281)
The assay is described as follows: BSK_MyoF_CollagenIII: BioMAP Diversity Plus: MyoF Assay for Collagen III Biomarker Activity (AID 2284239). The following applies: primary human lung fibroblasts. A digest of the protocol:
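Multiplexed cell assay in lung fibroblasts, harvested at 24 h post-dose. Collagen III detected by ELISA, with positive-direction fitting relative to DMSO vehicle.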

Assay [14] in a line: CCTE_Mundy_HCI_Cortical_Synap_Neur_Matur_NeuronCount: CCTE's Synaptogenesis and Neurite Maturation Assay in rat cortical cells for Neuron Count, Mundy Lab (AID 2284242; active = hit-call score of the fitted dose curve at least 0.9, where 1 is the maximum;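 as to AC50: neuron number from Hoechst nuclei and MAP2 staining by high-content imaging; hits reduce neuron count versus DMSO baseline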). The essentials:
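Rat cortical cultures; AraC DIV 5; chemical dosing + media change DIV 7 to DIV 12 (288.33 h readout). Fix, Hoechst, anti-MAP2/anti-synaptophysin immunostain; HCI neuron count vs DMSO baseline.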

A short description of assay [15]: TAMU_HCS_1.5hr_SingleDonor1434_Cytotoxicity: Cytotoxicity Assessment using High-content Screening (HCS) Fluorescent Imaging for the Texas A&M University (TAMU) 1.5-hr Human Induced Pluripotent Stem Cell (iPSC)-derived Cardiotoxicity Assay (AID 2284234; active = hit-call score of the fitted dose curve at least 0.9, where 1 is the maximum). A digest of the protocol: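 Nuclear counts from Hoechst 33342 imaging define cytotoxicity here, with EC10 (10% cell-count loss relative to DMSO) as point of departure. iPSC cardiomyocytes received 0.2-100 uM test chemical in 0.5% DMSO for 1.5 h at 37 C.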

Assay [16] can be described thus: TAMU_PeakParms_SingleDonor1434_QT: Texas A&M University (TAMU) 1.5-hr Human Induced Pluripotent Stem Cell (iPSC)-derived Cardiomyocytes Calcium (Ca+2) Flux Assay for Cardiotoxicity: QT (decay-rise ratio) (AID 2284235; active = hit-call score of the fitted dose curve at least 0.9, where 1 is the maximum). A digest of the protocol:
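Decay/rise ratio of calcium-flux fluorescence scored after 90 min exposure (37C) of donor 1434 iPSC cardiomyocytes to 0.2–100 uM (0.5% DMSO). Beat-cessation and severe-notch points removed; POD is EC05, a 5% rise over DMSO.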

Assay [17] in a line: CCTE_Mundy_HCI_hNP1_Pro_ResponderAvgInten: CCTE's Proliferation Assay in human neuroprogenitor cells, Mundy Lab (AID 2284224; active = hit-call score of the fitted dose curve at least 0.9, where 1 is the maximum). A digest of the protocol: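 Proliferation read as average intensity of BrdU-positive cells, imaged at 26.25 h post-dosing: chemical exposure started after 40–44 h culture, BrdU during final 4 h, paraformaldehyde fixation. Positive-direction fit relative to DMSO.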

The nature of assay [18]: UKN2_HCS_IMR90_cell_viability: Viability Assessment in the University of Konstanz (UKN) Leist Lab Neural Crest Cell Migration Assay in human induced IMR90 Pluripotent Stem Cells (UKN2) (AID 2284233).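 Also: cells exposed to compound for 24 h after a 24 h migration phase.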 The essentials: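 Viability read as calcein-AM fluorescence by high-content imaging, Hoechst co-stain, 30 min. Human iPSC (IMR90) neural crest cells had migrated 24 h into stopper-defined gaps before 24 h chemical exposure. Fitted bidirectionally relative to DMSO.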

Assay [19] in a line: CCTE_Mundy_HCI_hNP1_Casp3_7: CCTE's Caspase-Glo 3/7 Assay in human neuroprogenitor cells for Apoptosis, Mundy Lab (AID 2284240). A digest of the protocol: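 Luminescent caspase-3/7 readout, 26.5 h post-dose, in human neural progenitor cells from WA09 embryonic stem cells. Cells grew 40–44 h at 37 °C, 5% CO2 before chemical addition. Activity analysed as signal increase over DMSO baseline.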

Assay [20] in a line: CCTE_Mundy_HCI_hNP1_CellTiter: CCTE's Cell Titer-Glo 2 Assay in human neuroprogenitor cells for Viability, Mundy Lab (AID 2284241; active = hit-call score of the fitted dose curve at least 0.9, where 1 is the maximum;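 as to AC50: a hit is a drop in ATP luminescence versus DMSO meaning reduced viability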). The essentials: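 Viability read as luminescent ATP content (CellTiter-Glo, 30 min room temperature) twenty-four hours after dosing, relative to DMSO. Cells: WA09-derived hNP1 neuroprogenitors on poly-L-ornithine/laminin, plated 40 to 44 hours before chemical.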
In general terms: In ATP-based viability assays light output follows the ATP content of the culture.

Chain of Tumor necrosis factor (Homo sapiens) (P01375 whole entry, looked up): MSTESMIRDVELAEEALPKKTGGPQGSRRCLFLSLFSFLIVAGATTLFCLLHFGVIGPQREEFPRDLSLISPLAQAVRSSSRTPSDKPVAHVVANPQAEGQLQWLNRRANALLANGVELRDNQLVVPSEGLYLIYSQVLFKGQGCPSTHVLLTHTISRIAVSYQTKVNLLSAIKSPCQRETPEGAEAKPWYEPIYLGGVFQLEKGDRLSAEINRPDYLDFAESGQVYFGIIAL

Consider `CC(C)(C)c1ccccc1OP(=O)(Oc1ccccc1)Oc1ccccc1`, for which the compound was called inactive in assay [1], in assay [2] and in assay [3]. Further, the AC50 was 13.5 µM (active) in assay [4]; 28.6 µM (active) in [5]; 29.2 µM (active) in [6]; 24 µM (active) in [7]; 36.7 µM (active) in assay [8]; 33.7 µM (active) in assay [9]. The AC50 in assay [10] was 26.2 µM (active); in assay [11], 17.5 µM (active); in assay [12], 28.3 µM (active); in assay [13] it was 25.2 µM (active); in assay [14], 3.09 µM (active).

With `CCCCC(CC)COP(=O)(Oc1ccccc1)Oc1ccccc1` (stereo not drawn), the compound was called inactive in assay [1], in assay [2], in assay [16] and in assay [11]. The AC50 is 36.7 µM (active) in assay [3]; 16.1 µM (active) in assay [4]; 31.3 µM (active) in assay [5]; 20 µM (active) in assay [6]; 20 µM (active) in assay [7]; 20 µM (active) in assay [8]. Also, the AC50 was 11.1 µM (active) in [9], 50 µM (active) in assay [15], 9.47 µM (active) in assay [12] and 9.45 µM (active) in assay [13].

Consider `CO/N=C(/C(=O)OC)c1ccccc1COc1ccccc1C`, for which the AC50 in [1] is 5.23 µM (active); in [2], 3.33 µM (active); in assay [18], 9.92 µM (active); in assay [10], 13.4 µM (active); in assay [11] it was 14.2 µM (active); in [19], 33.2 µM (active). Moreover, the figures for the AC50 in assay [20] and in assay [14] were 82.5 µM (active) and 2.98 µM (active), respectively. Besides, the compound was called inactive in assay [17].

In the case of `O=P(OCC(Br)CBr)(OCC(Br)CBr)OCC(Br)CBr` (stereo not drawn), the result in assay [3], in [12] and in assay [13] was inactive. Besides, the AC50 was 16.9 µM (active) in assay [4]; 23.9 µM (active) in assay [5]; 17.4 µM (active) in [6]; 17.4 µM (active) in assay [7]; 33.6 µM (active) in assay [8]; 17.4 µM (active) in assay [9].

For `O=C(O)C(F)(F)C(F)(F)C(=O)O`, the outcome in [3], in assay [4], in assay [5], in assay [6], in assay [7] and in assay [8] was inactive. In addition, the outcome in assay [9], in assay [12] and in [13] was inactive. The AC50 in assay [8] was 0.222 µM (active).

With `CCCCC(CC)COC(=O)c1c(Br)c(Br)c(Br)c(Br)c1C(=O)OCC(CC)CCCC` (stereo not drawn), the result in assay [3], in [4], in assay [5], in assay [6], in assay [7] and in assay [8] was inactive. Besides, the outcome in assay [9], in [12] and in assay [13] was inactive.

In the case of `O=C(O)C(F)(F)OC(F)(F)C(F)(F)OC(F)(F)F`, the outcome in [3], in assay [4], in [5], in assay [6], in assay [7] and in [8] was inactive. For the same compound, the result in [9], in assay [12], in assay [13], in [19] and in [20] was inactive. The AC50 in assay [5] was 12.6 µM (active).

Regarding `CC(C)Nc1ccc(Nc2ccccc2)cc1`, the AC50 is 2.89 µM (active) in assay [3]; 2.73 µM (active) in [4]; 2.3 µM (active) in assay [5]; 4.22 µM (active) in [6]; 3.17 µM (active) in [7]; 5 µM (active) in [8]. Further, the AC50 was 20 µM (active) in [9], 26 µM (active) in assay [12] and 20 µM (active) in [13].

`CCC1(c2ccccc2)C(=O)N=C(O)NC1=O` (stereo not drawn): the compound was classed as inactive in assay [1], in assay [2], in assay [11], in [19], in assay [20] and in [14].

Regarding `Cc1c([N+](=O)[O-])cc2c(c1[N+](=O)[O-])C(C)(C)CC2(C)C`, the AC50 in assay [3] was 33.2 µM (active); in assay [4] it was 20 µM (active); in [5] it was 20 µM (active); in assay [8] it was 29.5 µM (active); in [9] it was 6.96 µM (active). Besides, the result in [6], in assay [7], in assay [12] and in assay [13] was inactive.

As to `FC(F)(F)C(F)(C(F)(F)F)C(F)(F)C(F)(F)CC1CO1` (stereo not drawn), the compound was classed as inactive in assay [17], in assay [3], in assay [4], in assay [5], in assay [6] and in [7]. The outcome in [8], in assay [9], in [12], in assay [13], in [19] and in assay [20] was inactive.
